# In all, about 360,000 compounds went through this assay and about 8,200 (2.3%) were called active. The sample as a whole holds a higher share of actives than the screen did. A number with no mark means an inactive call. No stated cut-off is given here; in the data, active means inhibition above about 27%; inactive means the rest.
# Target: Fructose-bisphosphate aldolase (Mycobacterium tuberculosis (strain ATCC 25618 / H37Rv)) (UniProt P9WQA3)
# Assay: Mtb FBA enzyme inhibitors, primary screen, biochemical, fluorescence, strain H37Rv (AID 588726);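 further: 0% = vehicle and 100% = reference inhibitor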
# Conditions: purified M. tuberculosis FBA, fluorescence read-out, at 1 µM, hits give high values
# Sequence of Fructose-bisphosphate aldolase (Mycobacterium tuberculosis (strain ATCC 25618 / H37Rv)) (P9WQA3 whole entry, looked up): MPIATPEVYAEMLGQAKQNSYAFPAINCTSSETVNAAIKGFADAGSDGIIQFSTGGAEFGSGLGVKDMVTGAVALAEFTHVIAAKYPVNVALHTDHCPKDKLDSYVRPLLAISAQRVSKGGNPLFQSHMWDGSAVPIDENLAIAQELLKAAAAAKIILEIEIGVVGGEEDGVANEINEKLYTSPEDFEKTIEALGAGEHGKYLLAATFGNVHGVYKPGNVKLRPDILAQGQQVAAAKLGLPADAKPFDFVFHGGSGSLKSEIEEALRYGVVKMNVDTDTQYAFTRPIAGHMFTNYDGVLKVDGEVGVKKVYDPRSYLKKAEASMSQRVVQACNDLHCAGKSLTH
row,Structure (SMILES),inhibition
1,O=C(CN(C(=O)CNC(=O)c1cccs1)c1cccc(F)c1)NC1CCCCC1,-0.45%
2,COc1ccc(-c2cc3nc(NCCOc4ccccc4)ccn3n2)cc1,9.7%
3,O=C1c2ccccc2NC(c2ccccc2O)N1NS(=O)(=O)c1ccccc1 (stereo unspecified),7.05%
4,CC(=O)Nc1cc2ccc(OC(C)=O)cc2oc1=O,179% (active)
5,CC(Nc1nc(N2CCOCC2)nc2ccccc12)c1ccccc1 (stereo unspecified),50.4% (active)
6,Cc1cc(OC(C)C(=O)NC2CC(C)(C)NC(C)(C)C2)c2c(C)cc(=O)oc2c1 (stereo unspecified),154% (active)
7,COc1ccc(-c2csc3nc(-c4ccccc4F)oc(=O)c23)cc1OC,2.27%
8,O=C(CNC(=O)[C@@H]1Cc2ccccc2CN1)NC1CCCCC1,0.53%
9,CCCCCCN1C[C@H](O)[C@@H](n2cc(C3CC3)nn2)C[C@@H]1c1ccc(Cl)cc1,0.57%
10,CCCCNC(=O)N1CCCC(N(C)CCc2ccc(OC)c(OC)c2)C1 (stereo unspecified),3%
11,N#C[C@]1(S(=O)(=O)c2ccccc2)C[C@@H]2ON=C(c3cccc(Br)c3)[C@@H]2C1,2.3%
12,COc1cc(CO)ccc1OCC(=O)Nc1cccc2ccccc12,-1.87%
13,CCN(CC)S(=O)(=O)c1ccc(-c2cn3ccc(C)cc3n2)cc1,140% (active)
14,O=C(Nc1nnc(C2CC2)s1)c1ccccn1,2.11%
15,O=[N+]([O-])c1ncc(Br)cc1Nc1ccccc1,-5.84%
16,CC(c1nnc(SCC(=O)Nc2sccc2C#N)n1-c1ccc(Cl)cc1)N(C)C (stereo unspecified),-0.06%
17,O=C(Nc1ccccc1)c1ccccc1NC(=O)C(F)(F)F,-0.1%
18,CN(C)Cc1c(O)ccc2c(=O)c(-c3ccccc3Cl)coc12,96.3% (active)
19,O=C(Nc1cccc(F)c1)[C@@H]1CCCN1,4.68%
20,Cc1c(Cc2ccccc2)c(=O)oc2cc(OCC(N)=O)ccc12,65.5% (active)
21,O=C(NCCO)c1cccc(-c2cccc3nccn23)c1,10.8%
22,Cc1ccc(C)c(-n2cc(CN3CCN(C(=O)c4ncn[nH]4)CC3)c(-c3ccccc3)n2)c1,-1.74%
23,CC1CCN(C(=O)Cn2cc(C(=O)c3ccco3)c3ccccc32)CC1,-0.4%
24,C[C@@H]1CN([C@H](C)CO)S(=O)(=O)c2ccc(C#CC3CCCCC3)cc2O[C@H]1CN(C)C(=O)Cc1ccncc1,-2.18%

row,Structure (SMILES),inhibition
1,CCOC(=O)C1CCN(C(=O)Cn2cc(C#N)c3ccccc32)CC1,1%
2,COc1ccc(NC(=O)C2Cc3c(-c4ccc(Cl)cc4)ccnc3O2)cc1 (stereo unspecified),-1.52%
3,O=C(NCC1CCCO1)c1cc2c([nH]c3ccccc32)c(-c2ccc(F)cc2)n1 (stereo unspecified),14%
4,CC/C(C)=N/Nc1nc2sc3c(c2c(=O)[nH]1)CC(C)(C)OC3,21.5%
5,C=CCn1c(CCNC(=O)c2cccs2)n[nH]c1=S,0.26%
6,CN(C)c1ccc(/C=N/NC(=O)C(O)c2ccc(Br)cc2)cc1 (stereo unspecified),39.7% (active)
7,COc1ccc(N2CC(C(=O)NCCS(=O)(=O)N3CCN(c4ccccc4)CC3)CC2=O)cc1 (stereo unspecified),-1.82%
8,CC(C)(C)n1nc(Cc2cccc3ccccc23)c(C#N)c1N,-0.08%
9,CC(C)(C)c1ccc(C(=O)NCC(=O)OCN2C(=O)c3ccccc3C2=O)cc1,-0.24%
10,CCc1cc(=O)oc2cc(C)cc(OCC(=O)N3CCC[C@@H]3C(=O)O)c12,106% (active)
11,Cc1cc(NC(=O)/C=C/C(=O)N(CC(=O)NC2CCCC2)c2ccc(F)cc2)no1,-1.71%
12,Cc1nc(-c2ccccc2)sc1-c1nnc(C2CC2)o1,18.1%
13,CCOc1ccc(Nc2nc(Cc3nnc(SCC(=O)c4ccc(C)cc4)o3)cs2)cc1,-1.31%
14,CCn1c(CSc2nc(C)cc(C)n2)nnc1SCC(N)=O,-3.73%
15,COCc1c(C(=O)OCc2c(C)noc2C)oc2ccccc12,5.69%
16,Cc1ccc(/C([O-])=C(/C(=S)NCc2ccco2)[n+]2ccccc2)cc1[N+](=O)[O-],1.54%
17,Cc1cc(C)c2c(NC(=O)C3CC3)nn(C)c2n1,46.1% (active)
18,CCC(=O)c1ccc(OC(=O)/C=C/c2cc(OC)c(OC)c(OC)c2)cc1,4.81%
19,O=C(CN1CCOc2ccccc21)N1CCC(Cc2ccccc2)CC1,6.13%
20,CC(C)=CCc1c(O)c(CC=C(C)C)c2occ(-c3ccc(O)cc3)c(=O)c2c1O,-0.11%
21,CC1CC2=C(CC1/C=N/NC(N)=S)C(C)(C)CCC2 (stereo unspecified),-2.62%
22,COCCN(C(=O)CC1CCCCC1)c1c(N)n(CC(C)C)c(=O)[nH]c1=O,2.06%
23,Cc1cc(NC(C)C)n2c(nc3ccccc32)c1C#N,41.7% (active)
24,Cc1ccccc1CN1CCNC(=O)C1CC(=O)NCCC1=CCCCC1 (stereo unspecified),2.98%

row,Structure (SMILES),inhibition
1,COc1ccc(NC(=O)c2cccc3c2C(=O)N(CC2CCCO2)C3)cc1OC (stereo unspecified),-1.34%
2,COC(=O)c1sc(N2CCN(Cc3ccccc3)CC2)nc1N,1.57%
3,CCC(=O)Nc1ccccc1C(=O)N1CCN(Cc2ccccc2)CC1,1.09%
4,COc1ccc(NC(=O)N2CCC(Cc3ccccc3)CC2)cc1,53.4% (active)
5,O=C(NNC(=O)c1ccco1)Nc1ccccc1,-0.74%
6,Cc1cc(C)cc(NC(=O)C(OC(=O)c2ccc(O)cc2)c2ccccc2)c1 (stereo unspecified),2.39%
7,COc1cc(/C=C/c2ccc(/C=C/c3cc(OC)c(OC)c(OC)c3)cc2)cc(OC)c1OC,50.4% (active)
8,Cn1nc(-c2ccc(Cl)cc2)c2cc(C(=O)NCc3ccco3)sc21,43.5% (active)
9,COc1cc(C(F)(F)F)nc2c(Br)c(C(C)(C)C)nn12,36.7% (active)
10,COc1ccc(-c2nc3ccccc3n2CCC(C)C)cc1OC,5.55%
11,CNc1cncc(-c2ccc(NS(C)(=O)=O)cc2)n1,174% (active)
12,CC(C)CC(=O)N=C1SC2CS(=O)(=O)CC2N1CCc1ccccc1 (stereo unspecified),-1.54%
13,CC(CO)NCC12CC3CC(CC(C3)C1)C2 (stereo unspecified),-1.08%
14,Cc1[nH]nc(-c2ccc(OCc3cnn(-c4ccccc4)c3)cc2O)c1Oc1ccc(Cl)cc1,3.96%
15,Cc1ccsc1C1C(C#N)=C(N)OC2=C1C(=O)CC(C)(C)C2 (stereo unspecified),5.8%
16,CN(C)CCCO/N=C(\c1ccccc1)c1ccncc1,-1.04%
17,CCOc1ccc(-n2c(SCC(N)=O)nnc2-c2ccco2)cc1,0.41%
18,Cc1ccccc1C1CC(c2cccs2)=NN1S(C)(=O)=O (stereo unspecified),-0.14%
19,CCCCN(CCCC)CC(O)Cn1c2ccccc2c(=O)c2ccccc21 (stereo unspecified),71.2% (active)
20,C1=C(N2CCOCC2)/C(=C/c2nc3ccccc3[nH]2)CC1,14.8%
21,O=C(O)CCCn1c(=O)c2cccn2c2ccc(F)cc21,6.9%
22,Cc1ccc(S(=O)(=O)N2CCN(C(=O)Cc3sc(C)nc3-c3ccc(F)cc3)CC2)c(C)c1,-0.33%
23,COCCCN1C(=O)C(=O)/C(=C(/O)c2ccc(S(=O)(=O)N3CCOCC3)cc2)C1c1ccc(F)cc1 (stereo unspecified),4.42%
24,Cn1c(=O)c(Sc2ccc(Cl)cc2)c(O)c2ccccc21,2%

row,Structure (SMILES),inhibition
1,COc1cccc(NC(=O)CN(C)C(=O)c2cc(Cl)nc3ccccc23)c1,2.95%
2,CC1(C)O[C@@H]2[C@H](O1)[C@@H](CO)O[C@H]2n1c(N2CCCCC2)nc2c(N)ncnc21,0.56%
3,CC1(C)C2CC[C@]3(C)C(CC=C4[C@@H]5C[C@@](C)(CO)CC[C@]5(C(=O)O)CC[C@]43C)[C@@]2(C)CC[C@@H]1O (stereo partly specified),0.29%
4,Cc1cc(C)c(-c2c(O)c3ccccc3n(C)c2=O)c(C)c1,62.7% (active)
5,COc1ccc(NC(=O)CSc2ncnc3[nH]ncc23)cc1,1.84%
6,COCCNC(=O)c1ccc2nc(Cc3ccc(OC)c(OC)c3)oc2c1,2.67%
7,CC(=O)c1ccc(N2CCN(CC(O)c3ccccc3)CC2)cc1 (stereo unspecified),-0.54%
8,CC1CCCCN1CCCNC(=O)Cn1ncc2c([nH]c3ccccc32)c1=O (stereo unspecified),12%
9,O=C(NCc1cccnc1)Nc1cccc(NC(=O)NCc2cccnc2)c1F,2.23%
10,O=C(NCc1cccs1)c1cc(-c2ccccn2)nc2ccc(Br)cc12,1.48%
11,CCOC(=O)N1CCN(C(=O)c2n[nH]c(=O)c3ccccc23)CC1,-0.89%
12,COc1ccc(-n2nc(C(=O)NCC(=O)Nc3cccc(C)n3)c3ccccc3c2=O)cc1,-0.39%
13,CC1(C)Cc2c(sc(NC(=O)C(=O)N3CCOCC3)c2C#N)CO1,1.66%
14,COC(=O)CCNC(=O)c1ccc2[nH]c(C)c(C)c2c1,4.35%
15,CCCN(CC(=O)Nc1ccccc1C)C(=O)c1ccc(OCC(=O)N2CCOCC2)c(OCC)c1,-1.46%
16,Oc1ccccc1C1=NN(c2ccccc2)C(c2ccccc2)C1 (stereo unspecified),72.4% (active)
17,N/C(=N\S(=O)(=O)c1ccc(Cl)cc1)N1CCOCC1,-1.72%
18,CC1CCCC(NC(=O)COC(=O)[C@@H]2CC(O)CN2S(=O)(=O)c2ccc3c(c2)OCCO3)C1C (stereo partly specified),0.53%
19,CCc1nc(N2CCN(C(C)=O)CC2)c2c3c(sc2n1)CCCC3,-1.16%
20,CS(=O)(=O)Nc1cccc(C2=NN(C(=O)c3cccc(F)c3)C(c3cccs3)C2)c1 (stereo unspecified),5.49%
21,COc1ccc(C(=O)Cn2nnc(-c3ccc(N4CCOCC4)cc3)n2)cc1OC,-1.43%
22,Fc1ccc(COc2cccc(-c3n[nH]c(=S)o3)c2)cc1,29.4% (active)
23,CCc1ccc(-c2cc(C(=O)NCc3ccco3)c3ccccc3n2)s1,54.1% (active)
24,C=CCSc1nnc2c(n1)-c1cccc3cccc-2c13,-1.23%

# — PubChem BioAssay AID588726 (The Scripps Research Institute Molecular Screening Center, 2011)
